Screens: PubChem, Broad Institute
T cruzi growth-1 = inhibitors of T. cruzi proliferation. inhibition, % at 8.34 µM. 77,000 tested, 5.9% active. T. cruzi beta-gal in NIH3T3, GalScreen luminescence, 90 h;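 active = mean inhibition above about 93%, with at least 55% of replicates each passing it, limit read from the data, passing the limit was not always enough; inconclusive = only one of those two conditions holds; inactive = neither condition holds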
C diff HTS = inhibitors of Clostridium difficile growth | AID 1259249 | Clostridium difficile clinical isolate growth, OD600, 24 h; active compounds read low | 86,000 tested, 0.25% active | growth activity, negative = inhibition, % at 16 µg/mL (by protocol);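 active = mean growth activity at or below -80% and every replicate also at or below -80%; inconclusive = mean at or below -80% but some replicate above -80%; inactive = mean growth activity above -80%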;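 note: 0% = DMSO wells and -100% = levofloxacin 16 µg/mL wells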
Pf Dd2 inh = P. falciparum Dd2 growth inhibition; SYBR Green, 72 h; active compounds read low; activity change, % at 10 µM; 94,000 tested, 2.3% active; AID 1159554; in the data active = activity change below about -80%; inconclusive = no clear call, values can overlap the other calls
T cruzi growth-2 = inhibitors of T. cruzi proliferation; shares compounds with T cruzi growth-1; T. cruzi beta-gal in NIH3T3, GalScreen luminescence, 90 h; inhibition, % at 8.35 µM; 5,600 tested, 72% active;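 active = mean replicate inhibition above about 95% and at least 55% of replicates individually reaching it, limit read from the data; inconclusive = only one of the two criteria is met; inactive = neither criterion is met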
T cruzi growth-3 = inhibitors of T. cruzi proliferation. shares compounds with T cruzi growth-1. T. cruzi beta-gal in NIH3T3, GalScreen luminescence, 90 h. 5,600 tested, 21% active. inhibition, % at 2.09 µM;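 active = mean inhibition above about 95%, with at least 55% of replicates also reaching it, limit read from the data; inconclusive = meets just one of the two conditions; inactive = meets neither condition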;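 note: plate controls were neutral control median for no effect and positive control median for full effect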
NIH3T3 tox = cytotoxicity in mouse NIH/3T3 fibroblasts | shares compounds with T cruzi growth-1 | NIH/3T3 viability, CellTiter-Glo ATP luminescence, 90 h | cytotoxicity (signal decrease), % at 8.35 µM | 5,600 tested, 14% active;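 active = mean signal decrease across replicates above about 35% based on untreated-well scatter, with enough replicates individually passing, limit read from the data; inconclusive = no rule stated though some were filed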;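 note: 0% = median of neutral control wells and 100% = median of positive control wells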
NIH3T3 tox 2 = kills mouse NIH/3T3 fibroblasts. shares compounds with T cruzi growth-1. NIH/3T3 viability, CellTiter-Glo ATP luminescence, 90 h. inhibition, % at 24.9 µM. 5,600 tested, 56% active. AID 651744;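 active = mean loss of cell viability signal at or above a set limit, and enough replicates individually reaching it; inconclusive = meets only the mean limit or only the replicate share; inactive = meets neither condition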;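 note: 0% = median of neutral control wells and 100% = median of positive control wells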
* marks the source's active call; other numbers are inactive results; ! = not active in a repeat. Hits are enriched below; roughly 6.7% of the tested compounds scored in any of these assays.

For C/C=C/c1ccc2c(c1)O[C@H](CN(C)C(=O)Nc1cccc(F)c1)[C@H](C)CN([C@H](C)CO)S2(=O)=O the results were T cruzi growth-1 105*, C diff HTS 6, Pf Dd2 inh -18, T cruzi growth-2 99*, T cruzi growth-3 78, NIH3T3 tox 21 and NIH3T3 tox 2 39*.
Screening C[C@@H]1CN([C@H](C)CO)C(=O)c2cc(NC(=O)Nc3cccc4ccccc34)ccc2O[C@@H](C)CCCCO[C@H]1CN(C)C(=O)Nc1ccc(C(F)(F)F)cc1 returned T cruzi growth-1 89, C diff HTS -9 and Pf Dd2 inh -59.
N#Cc1cccc(-c2ccc3c(c2)[C@H]2[C@H](CCN2S(=O)(=O)c2ccccc2F)[C@@H](CO)N3)c1 was read as T cruzi growth-1 107*, C diff HTS -1, Pf Dd2 inh 18, T cruzi growth-2 inconclusive, T cruzi growth-3 67, NIH3T3 tox 30 and NIH3T3 tox 2 55*.
`COc1cccc(S(=O)(=O)N(C)C[C@@H]2OCc3ccccc3-c3c(n(C)c4ccccc34)C(=O)N([C@@H](C)CO)C[C@H]2C)c1` gave T cruzi growth-1 63, C diff HTS -6 and Pf Dd2 inh -7.
Screening COc1cccc(S(=O)(=O)N[C@@H]2C=C[C@H](CC(=O)NCc3ccccc3)O[C@@H]2CO)c1 returned C diff HTS 3 and Pf Dd2 inh 11.
Screening C[C@H]1CN([C@@H](C)CO)C(=O)c2cccc(NC(=O)c3ccncc3)c2O[C@@H]1CN(C)Cc1ccc(Cl)c(Cl)c1 returned T cruzi growth-1 94, C diff HTS 8 and Pf Dd2 inh -32.
C[C@@H]1CN([C@@H](C)CO)C(=O)CCCn2cc(nn2)CO[C@H]1CN(C)S(=O)(=O)c1ccc2ccccc2c1 was read as T cruzi growth-1 125*!, C diff HTS 0, Pf Dd2 inh -4, T cruzi growth-2 55, T cruzi growth-3 1, NIH3T3 tox -6 and NIH3T3 tox 2 6.
For C[C@@H]1CN([C@H](C)CO)C(=O)c2cc(C#CCN(C)C)cnc2O[C@@H]1CN(C)C(=O)c1ccc(F)cc1 the results were T cruzi growth-1 -47, C diff HTS -6 and Pf Dd2 inh 16.
C[C@@H]1CCCCO[C@@H](CN(C)CC2CCCCC2)[C@H](C)CN([C@H](C)CO)C(=O)c2cc(NS(=O)(=O)c3ccc(F)cc3)ccc2O1 was read as T cruzi growth-1 85, C diff HTS 20 and Pf Dd2 inh -51.
`O=C(C1CCCCC1)N1C[C@@H]2[C@H](c3ccccc31)[C@@H](CO)N2C(=O)c1ccccc1` gave T cruzi growth-1 18, C diff HTS -1 and Pf Dd2 inh -25.
Screening CNC[C@H]1OCCCC[C@H](C)Oc2ccc(NC(=O)c3ccccc3)cc2C(=O)N([C@H](C)CO)C[C@@H]1C returned T cruzi growth-1 inconclusive, C diff HTS -2, Pf Dd2 inh 5, T cruzi growth-2 99*, T cruzi growth-3 -1, NIH3T3 tox 25 and NIH3T3 tox 2 8.
For C[C@@H]1CN([C@@H](C)CO)C(=O)c2cc(NC(=O)c3ccncc3)ccc2O[C@@H](C)CCCCO[C@H]1CN(C)S(=O)(=O)c1cn(C)cn1 the results were T cruzi growth-1 30, C diff HTS -2 and Pf Dd2 inh 16.
CCNC(=O)[C@@H]1[C@@H](CO)[C@@H]2Cn3c(cccc3=O)[C@@H]2N1Cc1ccccc1Cl was read as T cruzi growth-1 25, C diff HTS -4 and Pf Dd2 inh 0.
Screening C[C@@H]1CN([C@H](C)CO)S(=O)(=O)c2ccc(C#CC3CC3)cc2O[C@@H]1CN(C)S(C)(=O)=O returned C diff HTS 9 and Pf Dd2 inh 29.
Screening CNC(=O)C[C@@H]1CC[C@H]2[C@@H](COC[C@H](O)CN2C(=O)Nc2ccc(Cl)c(Cl)c2)O1 returned T cruzi growth-1 32, C diff HTS -4 and Pf Dd2 inh -4.
COc1ccc(CNC(=O)C[C@@H]2C[C@H]3c4cc(NC(=O)NC5CCCC5)ccc4O[C@H]3[C@@H](CO)O2)cc1 was read as T cruzi growth-1 -1, C diff HTS -5 and Pf Dd2 inh 7.
`CO[C@H]1CN(C)C(=O)c2cc(NS(=O)(=O)c3ccccc3)ccc2OC[C@@H](C)N(Cc2cccnc2)C[C@H]1C` gave T cruzi growth-1 97*, Pf Dd2 inh -16, T cruzi growth-2 101*, T cruzi growth-3 47, NIH3T3 tox 5 and NIH3T3 tox 2 35*.
`Cc1cccc(S(=O)(=O)N2CCCCN3[C@H](CO)[C@H](c4ccc(C#CC(C)C)cc4)[C@H]3C2)c1` gave T cruzi growth-1 69, C diff HTS -2 and Pf Dd2 inh -73.
Screening CC(C)CC#Cc1cnc2c(c1)C(=O)N([C@@H](C)CO)C[C@H](C)[C@H](CN(C)C(=O)Nc1ccccc1F)O2 returned C diff HTS -4 and Pf Dd2 inh -22.
For CCCNC(=O)[C@H]1[C@H](CO)[C@H]2Cn3c(ccc(-c4ccccc4OC)c3=O)[C@@H]1N2C(=O)NCCC the results were T cruzi growth-1 -4, C diff HTS 0 and Pf Dd2 inh 11.
Screening O=C(C[C@@H]1CC[C@H]2[C@@H](COC[C@@H](O)CN2S(=O)(=O)c2cccc(Cl)c2)O1)Nc1ccccc1 returned T cruzi growth-1 -4, C diff HTS 12 and Pf Dd2 inh 15.
C[C@@H]1CN([C@@H](C)CO)C(=O)Cc2cc(NS(=O)(=O)c3ccc(F)cc3)ccc2O[C@H]1CN(C)Cc1ccc(C(=O)Nc2ccccc2N)cc1 was read as C diff HTS 1 and Pf Dd2 inh -61.
`CC(C)CC#Cc1ccc2c(c1)O[C@@H](CN(C)C(=O)Cc1ccccc1)[C@H](C)CN([C@@H](C)CO)S2(=O)=O` gave T cruzi growth-1 129*, C diff HTS -8, Pf Dd2 inh -73, T cruzi growth-2 97*, T cruzi growth-3 103*, NIH3T3 tox 13 and NIH3T3 tox 2 104*.
Screening CC(C)NC(=O)N1CCCCN2[C@H](CO)[C@@H](c3ccc(C#C[C@H](C)O)cc3)[C@@H]2C1 returned T cruzi growth-1 106*, C diff HTS 0, Pf Dd2 inh -78, T cruzi growth-2 47, T cruzi growth-3 25, NIH3T3 tox 11 and NIH3T3 tox 2 25.
For Cc1noc(C)c1NC(=O)N(C)C[C@@H]1OCCCC[C@H](C)Oc2ccc(NC(=O)c3ccccc3)cc2C(=O)N([C@H](C)CO)C[C@H]1C the results were T cruzi growth-1 -1 and Pf Dd2 inh 15.
Screening CC(C)NC(=O)Nc1ccc2c(c1)C(=O)N([C@@H](C)CO)C[C@@H](C)[C@@H](CN(C)S(=O)(=O)c1cccs1)OCCCC[C@H](C)O2 returned C diff HTS 1.
For CCCC#Cc1ccc([C@@H]2[C@@H](CO)N(C(=O)CN3CCOCC3)[C@H]2C#N)cc1 the results were T cruzi growth-1 inconclusive, C diff HTS 4 and Pf Dd2 inh 31.
